Reference: PubChem BioAssay (NCI)
Several values for one entry are separate records, joined by “and”; a condition that tells them apart may be missing. Equal entries are not always repeated. This is part of a sample that, as a whole, favours compounds with a hit. Of some 83,000 tested, about 20% had one in any assay.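 Growth was measured after 48 h exposure to one concentration of compound in 96-well plates. Values under 10 count as active.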 Unmarked numbers belong to inactive results. Activity calls are given as the source filed them.

tested on: MDA-MB-468 breast; assay: NCI-60 one-dose screen, 48 h (100 = growth as untreated, 0 = no growth, -100 = all killed); settings: 10 µM unless noted

SMILES	growth
CC(C)(C)OC(=O)CC1(O)CCCCC1	94.5%
COc1ccc(-n2c(COc3ccc(F)cc3)n[nH]c2=S)cc1	103%
C#CCNC(=O)[C@H](Cc1ccccc1)NC(=O)[C@]12CC[C@@H](C(=C)C)[C@@H]1[C@H]1CC[C@@H]3[C@@]4(C)Cc5c([nH]c6ccccc56)C(C)(C)[C@@H]4CC[C@@]3(C)[C@]1(C)CC2	97.9%
Oc1ccc(Nc2ccccc2)cc1	86.4%
COc1ccc(/C=C/C(=O)c2cc(S(N)(=O)=O)c(OC)cc2OC)cc1	-6.04% (active)
Cc1sc2nc(NCCc3cccs3)[nH]c(=O)c2c1C	82.4%
O=[N+]([O-])c1ccc(N/N=C/c2ccccc2O)nc1	10.3%
O=C(Nc1cccc(-n2ccc3c(NC(=O)c4ccccc4)ncnc32)c1)Nc1ccc(Cl)c(C(F)(F)F)c1	-2.39% (active)
CCC(=O)Oc1ccc2c(c1)CC[C@@H]1[C@@H]2CC[C@]2(C)C[C@H](OC(=O)CC)C[C@@H]12	47.9%
CCNC(=O)N1CCc2cc(OC)c(OCCc3ccc(OC)c(N)c3)cc2C1c1cc(C)c(C)cc1C (stereo unspecified)	42%
Cc1ccc(N(CSc2ccc(Cl)cc2)CSc2ccc(Cl)cc2)cc1	91.5%
O=[N+]([O-])c1ccc(Sc2cccc[n+]2[O-])c2nonc12	49.3%
CN(C)c1ccc(C(=N)c2ccc(N(C)C)cc2)cc1	-45.5% (active) and -18.9% (active)
COc1ccc(CNc2c3ccccc3nc3ccc(OC)cc23)cc1	-14.7% (active)
O=C(Nc1ccc(/C=C2\SC(=O)N(Cc3ccc(OC(F)(F)F)cc3)C2=O)cc1)c1ccc(Cl)c([N+](=O)[O-])c1	12.5%
CCN(C(=O)CN1CCN(c2cc3c(cc2F)c(=O)c(C(=O)O)cn3C2CC2)CC1)c1nc(-c2ccc(OC)cc2)cs1	60.9%
CC(=O)/C(N=Nc1ccc(S(=O)(=O)c2ccc(N=N/C(C(C)=O)=C(/C)O)cc2)cc1)=C(\C)O	108%
C=C(C)[C@@H]1CC[C@]2(C=O)CC[C@]3(C)[C@H](CC[C@@H]4[C@@]5(C)CCCNC(C)(C)[C@@H]5CC[C@]43C)[C@@H]12	64.6%

SMILES	growth
COc1ccccc1NC(=O)n1c(=O)cc(C)c2ccc(O)cc21	96.3%
O=C(COCc1c(-c2ccccc2)no[n+]1[O-])Nc1ccc(C(=O)/C=C/c2ccc3c(c2)OCO3)cc1	98.7%
Cc1ccc(-c2nc3nc(-c4ccc(F)cc4)nc(N4CCCNCC4)c3o2)cc1	-75.5% (active)
CCCCCCCCCCCC(=O)OC(C)C(=O)NCCCC (stereo unspecified)	105%
Cc1cc(O)c(C2=NN(c3ccc(S(N)(=O)=O)cc3)C(c3ccccc3O)C2)cc1Cl (stereo unspecified)	17.2%
Clc1ccccc1N=Cc1ccc2c(c1)OCO2	101%
CSC1=NCCCC1	102%
CCOC(=O)Nc1ccc(-c2ccc3c(c2)NC(=O)/C3=C\c2ccc[nH]2)cc1	-8.48% (active)
NS(=O)(=O)c1ccc(Nc2nc(N/N=C/c3ccc(F)cc3)nc(Nc3ccccc3)n2)cc1	54.1%
CCCCCc1ccnc(CC(=O)c2ccc(OC)cc2)c1	65.5%
COc1ccc(-c2cc(-c3cc(OC)ccc3OC)nc(SCC(C)=O)c2C#N)cc1	56.2%
O=C1Nc2c(C(=O)O)cccc2/C1=N/c1n[nH]c(=S)s1	89.4%
COC(=O)c1c2c(c(C)[n+]([O-])c1C)C(=O)C(NCc1ccc(F)cc1)=CC2=O	-9.79% (active)
CCCCCc1ccc(S(=O)(=O)Nc2cc(-c3csc(NC(=O)CN4CCN(C)CC4)n3)ccc2N2CCN(C)CC2)cc1	51.7%
C=C1C(=O)O[C@H]2[C@H]1CC/C(COC(=O)CCCCCCCCC(=O)OC/C1=C/CC[C@@]3(C)O[C@H]3[C@H]3OC(=O)C(=C)[C@@H]3CC1)=C\CC[C@@]1(C)O[C@@H]21	-32.7% (active)
O=C(O)c1cn(C2CC2)c2cc(N3CCN(Cc4nnc(Nc5ccccc5)o4)CC3)c(F)cc2c1=O	114%
O=C(Nc1ccc(Cl)cc1F)c1ccccc1O	6.26% (active)
O=C1CCC(c2c(O)cc(O)c3c(=O)c(O)c(-c4ccc(O)c(O)c4)oc23)N1 (stereo unspecified)	108%
